From PubChem BioAssay (Tox21)
Where “and” joins values, the source holds several entries; their conditions need not be identical. Equal values may be shown once. Results filed as inconclusive are left out. Calls of active or inactive are those of the source. Unless noted, the call rests on the fitted dose curve.

Experiments:
[1] = Nuclear factor erythroid 2-related factor 2/antioxidant responsive element (Nrf2/ARE) small molecule agonists: qHTS cell viability counter screen in human keratinocytes (AID 1919968; active means well fitted cell-killing curve with a large enough effect in the repeat runs; further: nearly all actives have a fitted effect of over 55% in size; further: potency means the concentration at half of the fitted maximal effect)
Method in brief: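 Cytotoxicity was multiplexed with the Nrf2/ARE luciferase assay in the same wells. Stably transfected HaCaT keratinocytes were treated with test compounds for 23 h at 37 C. Cell viability was then measured by CellTiter-Fluor fluorescence.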

[2] = Nuclear factor erythroid 2-related factor 2/antioxidant responsive element (Nrf2/ARE) small molecule agonists: luciferase reporter gene qHTS assay in human keratinocytes (AID 1919969); further: nearly all actives have a fitted effect of over 35% in size; further: potency means the concentration at half of the fitted maximal effect
[3] = biological target: Gonadotropin-releasing hormone receptor (Homo sapiens) (UniProt P30968); experiment: Human gonadotropin-releasing hormone receptor (GnRHR) small molecule agonists, calcium flux assay in GnRHR-HEK293 cells (AID 1920063); further: nearly all actives have a fitted effect of over 35% in size; further: potency means the concentration at half of the fitted maximal effect
Gonadotropin-releasing hormone receptor (Homo sapiens), sequence (P30968 whole entry, looked up): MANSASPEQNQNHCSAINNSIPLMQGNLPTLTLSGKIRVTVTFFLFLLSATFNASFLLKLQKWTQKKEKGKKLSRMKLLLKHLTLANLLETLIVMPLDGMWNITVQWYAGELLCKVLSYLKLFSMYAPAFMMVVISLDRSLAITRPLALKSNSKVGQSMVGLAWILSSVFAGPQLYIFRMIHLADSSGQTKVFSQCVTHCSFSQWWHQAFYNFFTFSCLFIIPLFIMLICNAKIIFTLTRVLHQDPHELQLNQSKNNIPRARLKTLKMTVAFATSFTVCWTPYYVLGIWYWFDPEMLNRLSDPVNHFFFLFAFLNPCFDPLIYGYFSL
Method in brief: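 Agonist activity was measured as intracellular calcium flux in HEK293 cells engineered to stably express human GnRHR. After dye loading for 1 hour at 37 C, compounds in DMSO were added and fluorescence was followed for 3 minutes.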

[4] = p53 small molecule agonists, cell-based qHTS assay with human liver microsomes (AID 1963577)
Method in brief: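 Fluorescence of the beta-lactamase reporter in p53RE-bla cells, detected with LiveBLAzer substrate (2 h, room temperature, dark), served as the read-out after 16 h compound exposure at 37 C with human liver microsomes and NADPH, each 0.5 mg/mL final.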

[5] = p53 small molecule agonists, cell-based qHTS assay with rat liver microsomes (AID 1963578)
Method in brief: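 Cells carrying a p53 response element–beta-lactamase reporter were plated and rested 5 h, then dosed with compound in DMSO plus rat liver microsomes and NADPH, each at 0.5 mg/mL final. After 16 h at 37 C, LiveBLAzer substrate was added for 2 h.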

[6] = p53 small molecule agonists, cell-based qHTS assay with rat liver microsomes: qHTS cell viability counter screen (AID 1963580); further: nearly all actives have a fitted effect of over 45% in size
Method in brief: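 After the beta-lactamase ratio was read, CellTiter-Glo was added to the same wells and luminescence measured at 30 min; cells had been treated 16 h at 37 C with compounds, rat liver microsomes and NADPH (0.5 mg/mL final each).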

[7] = biological target: 5-hydroxytryptamine receptor 2A (Homo sapiens) (UniProt P28223); experiment: 5-hydroxytryptamine receptor 2A (HTR2A) small molecule antagonists, cell-based qHTS assay (AID 1963586); further: nearly all actives have a fitted effect of over 45% in size
5-hydroxytryptamine receptor 2A (Homo sapiens), sequence (P28223 whole entry, looked up): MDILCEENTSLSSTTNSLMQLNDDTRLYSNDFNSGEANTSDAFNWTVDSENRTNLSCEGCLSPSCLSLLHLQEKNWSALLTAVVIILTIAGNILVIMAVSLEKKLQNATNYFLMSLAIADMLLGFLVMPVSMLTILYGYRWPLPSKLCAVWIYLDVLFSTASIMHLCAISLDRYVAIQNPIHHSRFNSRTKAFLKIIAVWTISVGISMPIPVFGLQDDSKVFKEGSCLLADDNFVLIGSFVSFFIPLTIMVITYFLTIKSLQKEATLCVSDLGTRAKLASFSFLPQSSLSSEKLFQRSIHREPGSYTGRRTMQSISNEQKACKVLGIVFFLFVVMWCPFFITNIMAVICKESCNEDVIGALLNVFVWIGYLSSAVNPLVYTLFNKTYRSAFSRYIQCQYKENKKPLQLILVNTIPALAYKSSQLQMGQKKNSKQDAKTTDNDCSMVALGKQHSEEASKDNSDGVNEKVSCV
Method in brief: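 CHO cells stably expressing human HTR2A were plated for 18 h at 37 C, then loaded with calcium dye for 1 h. Compounds were preincubated 5 min at room temperature before DOI (4 nM solution) was added. Kinetic fluorescence was read for 3 min.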

[8] = biological target: 5-hydroxytryptamine receptor 2A (Homo sapiens) (UniProt P28223); experiment: 5-hydroxytryptamine receptor 2A (HTR2A) small molecule agonists, cell-based qHTS assay (AID 1963587); further: nearly all actives have a fitted effect of over 30% in size; further: potency means the concentration at half of the fitted maximal effect
Method in brief: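 CHO cells stably expressing human HTR2A, plated 18 h, loaded with calcium dye 1 h at 37 C. Agonist mode: compounds added and intracellular calcium fluorescence recorded kinetically for 2 min at 1 sec intervals.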

[9] = biological target: Muscarinic acetylcholine receptor M1 (Homo sapiens) (UniProt P11229); experiment: Cholinergic receptor muscarinic 1 (CHRM1) small molecule antagonists, cell-based qHTS assay (AID 1963588); further: nearly all actives have a fitted effect of over 40% in size
Muscarinic acetylcholine receptor M1 (Homo sapiens), sequence (P11229 whole entry, looked up): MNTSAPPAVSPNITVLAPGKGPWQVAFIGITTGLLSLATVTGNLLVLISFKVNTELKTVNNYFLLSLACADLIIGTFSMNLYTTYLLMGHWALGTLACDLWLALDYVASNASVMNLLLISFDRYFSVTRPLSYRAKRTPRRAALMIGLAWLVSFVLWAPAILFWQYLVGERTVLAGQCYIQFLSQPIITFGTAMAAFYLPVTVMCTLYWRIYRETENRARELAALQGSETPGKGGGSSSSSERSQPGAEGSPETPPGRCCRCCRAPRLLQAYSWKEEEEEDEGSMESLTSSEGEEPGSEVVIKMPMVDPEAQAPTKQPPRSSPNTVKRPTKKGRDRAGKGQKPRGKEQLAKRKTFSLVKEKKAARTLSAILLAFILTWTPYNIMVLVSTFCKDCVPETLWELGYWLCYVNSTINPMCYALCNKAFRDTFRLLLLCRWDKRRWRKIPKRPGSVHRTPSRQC
Method in brief: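 Compounds were tested at 15 concentrations in three independent runs. Dye-loaded CHRM1-CHO cells were exposed 5 min at room temperature before stimulation by acetylcholine added at 50nM. Intracellular calcium was read kinetically on FDSS for 3 min.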

[10] = biological target: Muscarinic acetylcholine receptor M1 (Homo sapiens) (UniProt P11229); experiment: Cholinergic receptor muscarinic 1 (CHRM1) small molecule agonists, cell-based qHTS assay (AID 1963589); further: nearly all actives have a fitted effect of over 35% in size; further: potency means the concentration at half of the fitted maximal effect
Method in brief: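 Cells were plated and incubated 18 h at 37 C/5% CO2, loaded with calcium dye for 1 h at 37 C, then treated with compounds in DMSO. Fluorescence was recorded kinetically at 1 sec intervals.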

[11] = cAMP Responsive Elements (CRE) small molecule agonists, cell-based qHTS assay (AID 1963590)
Method in brief: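 Cells carrying a CRE-driven beta-lactamase reporter (HEK 293T) are seeded, incubated overnight (18 h), and treated with test compounds for 3 h at 37 C; reporter activity is then detected with a FRET substrate after 2 h at room temperature.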

[12] = cAMP Responsive Elements (CRE) small molecule antagonists, cell-based qHTS assay (AID 1963591; active means well fitted inhibition curve with a large enough effect in the signal ratio in the repeat runs, not every such curve was filed as active; the % refers to the signal ratio)
Method in brief: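 Cells (CRE-bla HEK 293T, DMEM with 10% dialyzed FBS and 25 mM HEPES) are seeded and incubated 18 h. Compounds are added with NKH477 agonist at 0.25 uM final for 3 h, then FRET substrate for 2 h.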

[13] = biological target: Beta-2 adrenergic receptor (Homo sapiens) (UniProt P07550); experiment: Adrenergic beta2 receptor (ADRB2) small molecule antagonists, cell-based qHTS assay (AID 1963592); further: series mostly up to about 92 µM; nearly all actives have a fitted effect of over 50% in size
Beta-2 adrenergic receptor (Homo sapiens), sequence (P07550 whole entry, looked up): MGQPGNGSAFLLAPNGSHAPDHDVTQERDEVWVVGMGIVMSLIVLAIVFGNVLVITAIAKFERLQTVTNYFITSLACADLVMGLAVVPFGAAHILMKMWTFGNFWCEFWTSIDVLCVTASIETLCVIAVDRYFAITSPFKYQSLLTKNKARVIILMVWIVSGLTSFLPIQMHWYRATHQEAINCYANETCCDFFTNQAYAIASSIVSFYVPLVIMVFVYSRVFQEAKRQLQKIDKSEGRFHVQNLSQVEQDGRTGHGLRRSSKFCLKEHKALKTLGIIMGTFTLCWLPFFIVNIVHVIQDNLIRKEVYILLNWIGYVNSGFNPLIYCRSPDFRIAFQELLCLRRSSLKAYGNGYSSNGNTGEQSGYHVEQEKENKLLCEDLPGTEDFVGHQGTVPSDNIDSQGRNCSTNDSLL
Method in brief: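 Assay format: CHO-ADRB2 cells, 18-20hr seeding at 37C/5% CO2, then compound plus 1nM isoproterenol agonist mix for 0.5hr RT. Homogeneous time-resolved fluorescence cAMP detection after 1hr, expressed as 665/615 nm ratio.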

[14] = biological target: Beta-2 adrenergic receptor (Homo sapiens) (UniProt P07550); experiment: Adrenergic beta2 receptor (ADRB2) small molecule agonists, cell-based qHTS assay (AID 1963593);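 further: CHO cells stably overexpressing human ADRB2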
Method in brief: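 CHO cells stably over-expressing ADRB2 were plated overnight at 37C, then dosed with compounds plus a stimulation mix containing 100uM IBMX and 25uM Ro-20-1724 for 0.5hr at room temperature. cAMP was measured by HTRF competition, 1hr.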

[15] = biological target: D(2) dopamine receptor (Homo sapiens) (UniProt P14416); experiment: Dopamine D2 receptor (DRD2) small molecule agonists, cell-based qHTS assay (AID 1963594); further: nearly all actives have a fitted effect of over 35% in size
D(2) dopamine receptor (Homo sapiens), sequence (P14416 whole entry, looked up): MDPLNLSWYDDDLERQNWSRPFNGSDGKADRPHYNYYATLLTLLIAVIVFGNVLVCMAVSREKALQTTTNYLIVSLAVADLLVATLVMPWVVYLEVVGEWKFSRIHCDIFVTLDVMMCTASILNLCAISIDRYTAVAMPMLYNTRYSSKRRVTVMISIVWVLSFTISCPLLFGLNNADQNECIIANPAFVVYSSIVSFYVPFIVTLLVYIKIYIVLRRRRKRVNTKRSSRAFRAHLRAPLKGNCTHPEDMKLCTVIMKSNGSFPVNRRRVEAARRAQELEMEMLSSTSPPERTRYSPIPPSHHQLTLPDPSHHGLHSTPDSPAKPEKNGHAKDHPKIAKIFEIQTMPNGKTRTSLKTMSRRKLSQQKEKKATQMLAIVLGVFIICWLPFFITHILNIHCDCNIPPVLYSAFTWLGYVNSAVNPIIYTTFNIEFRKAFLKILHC
Method in brief: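 HEK293 cells stably expressing human DRD2, pre-treated with PDE inhibitor Ro20-1724 (0.1 mM final) and compound 10 min at room temperature, then stimulated with NKH477 (200nM […]) for 30 min. cAMP read by HTRF (665/620 nm).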

[16] = biological target: D(2) dopamine receptor (Homo sapiens) (UniProt P14416); experiment: Dopamine D2 receptor (DRD2) small molecule antagonists, cell-based qHTS assay (AID 1963595; active means well fitted inhibition curve with a large enough effect in the signal ratio in the repeat runs, with a control signal flat; the % refers to the signal ratio)
Method in brief: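 Readout: HTRF cAMP, cAMP-d2 competing with cellular cAMP for anti-cAMP cryptate, read after 1 h. Cells: DRD2-HEK293. Conditions: 0.1 mM Ro20-1724, 12 nM quinpirole, 200 nM NKH477, 30 min RT.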

[17] = p53 small molecule agonists, cell-based qHTS assay: qHTS cell viability counter screen (AID 1963581); further: nearly all actives have a fitted effect of over 45% in size
Method in brief: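 Viability was counter-screened in parallel with the p53 agonist reporter by measuring intracellular ATP luminescence in the same HCT-116 p53RE-bla wells after 16 h compound treatment at 37 C.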

[18] = p53 small molecule agonists, cell-based qHTS assay (AID 1963582; active means well fitted activation curve with a large enough effect in the signal ratio in the repeat runs, not every such curve was filed as active; the % refers to the signal ratio)
Method in brief: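 Cells carrying a p53-responsive bla reporter are treated with test compounds for 16 h at 37 C; beta-lactamase activity is then detected with LiveBLAzer B/G FRET substrate after 2 h at room temperature.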

[19] = p53 small molecule agonists, cell-based qHTS assay with human liver microsomes: qHTS cell viability counter screen (AID 1963579); further: nearly all actives have a fitted effect of over 45% in size
Method in brief: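 Cytotoxicity counter screen: p53RE-bla, 4,000 cells/well; 5 h settle, 37 C/5% CO2; cpd + HLM 0.5 mg/mL + NADPH 0.5 mg/mL (final); 16 h, 37 C; CellTiter-Glo, 30 min RT, luminescence.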
On the % scale 0 is the no-effect control and ±100 the full control effect.

CCCCOC(=O)C(=O)OCCCC
inactive: Potency [1] | Potency [2] | Potency [3] | Potency [4] | Potency [5] | Potency [6] | Potency [7] | Potency [8] | Potency [9] | Potency [10] | Potency [11] | Potency [12] | Potency [13] | Potency [14] | Potency [15] | Potency [16]

CCCCCCCCC1CCC(=O)O1 (stereo not given)
inactive: Potency [1] | Potency [2] | Potency [3] | Potency [4] | Potency [5] | Potency [6] | Potency [17] | Potency [18] | Potency [7] | Potency [8] | Potency [10] | Potency [11] | Potency [12] | Potency [13] | Potency [14] | Potency [15] | Potency [16]

CC1CCC(C(C)(C)O)CC1 (stereo not given)
inactive: Potency [1] | Potency [2] | Potency [3] | Potency [4] | Potency [5] | Potency [19] | Potency [17] | Potency [18] | Potency [8] | Potency [9] | Potency [10] | Potency [11] | Potency [13] | Potency [14] | Potency [15] | Potency [16]

COc1cccc(OC)c1O
inactive: Potency [1] | Potency [2] | Potency [3] | Potency [4] | Potency [5] | Potency [6] | Potency [17] | Potency [18] | Potency [7] | Potency [8] | Potency [9] | Potency [10] | Potency [11] | Potency [12] | Potency [13] | Potency [15] | Potency [16]

O=C1OC2(c3cc(Br)c(O)c(Br)c3Oc3c2cc(Br)c(O)c3Br)c2c(Cl)c(Cl)c(Cl)c(Cl)c21
active: Potency [1] 4.86 µM and 18.6 µM | Potency [3] 39 µM and 23.6 µM | Potency [8] 17.4 µM and 33.4 µM | Potency [10] 49.1 µM and 33.4 µM
inactive: Potency [2] | Potency [19] | Potency [6] | Potency [17] | Potency [7] | Potency [9] | Potency [11] | Potency [13] | Potency [14] | Potency [15] | Potency [16]

CC(C)=CCCC(C)O (stereo not given)
inactive: Potency [1] | Potency [2] | Potency [3] | Potency [4] | Potency [5] | Potency [6] | Potency [18] | Potency [7] | Potency [8] | Potency [9] | Potency [10] | Potency [11] | Potency [12] | Potency [13] | Potency [14] | Potency [15] | Potency [16]

Cc1ccc2c(ccc3ccccc32)c1
inactive: Potency [1] | Potency [2] | Potency [3] | Potency [4] | Potency [5] | Potency [19] | Potency [17] | Potency [18] | Potency [7] | Potency [8] | Potency [9] | Potency [10] | Potency [11] | Potency [12] | Potency [13] | Potency [14] | Potency [15] | Potency [16]

CC(S)C(=O)NCC(=O)O (stereo not given)
inactive: Potency [1] | Potency [2] | Potency [3] | Potency [4] | Potency [5] | Potency [6] | Potency [17] | Potency [7] | Potency [8] | Potency [9] | Potency [10] | Potency [11] | Potency [12] | Potency [13] | Potency [15] | Potency [16]

O=C(Nc1ccc([N+](=O)[O-])cc1Cl)c1cc(Cl)ccc1O
active: Potency [1] 1.93 µM and 291 nM | Potency [2] 34.4 µM and 41.1 nM
inactive: Potency [3] | Potency [4] | Potency [5] | Potency [19] | Potency [6] | Potency [7] | Potency [8] | activity, negative = inhibition [9] -9.19% [at 12.6 µM] | Potency [10] | activity change, negative = inhibition [13] -7.38% [at 19 µM] | Potency [16]
